Reference: PubChem BioAssay
Calls of active or inactive are those of the source.

How the values were obtained:
Albumin (Bos taurus) = Albumin (Bos taurus) (UniProt P02769); assay: compounds binding labelled BSA control protein – biochemical, small-molecule microarray, Alexa647 label, 635/667 nm fluorescence, artefact control for SMM control protein annotation, profiling panel (AID 1118); settings: BSA-A647 binding, fluorescence 635 nm, higher = more signal;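 also: score merges 667 nm emission intensity and signal-to-noise per printed compound spot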
[1] = probe aXIP binding to arrayed compounds – biochemical, NeuroSMM set, 635/667 nm fluorescence, primary screen (AID 1119); settings: small-molecule microarray, higher = more signal, called active from +8 up or from −8 down;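 also: probe is the protein aXip251-270 applied at 1 µg/mL to compound-printed slides; binding of probe to printed compounds measured as 667 nm fluorescence plus signal to noise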
[2] = probe aNOTCH3 binding on compound microarray – biochemical, small-molecule microarray, 635/667 nm fluorescence, primary screen (AID 1120); settings: higher = more signal;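 also: probe is a biotin-tagged antibody raised against NOTCH3 rather than NOTCH3 protein; score merges spot fluorescence near 667 nm with spot signal to noise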
[3] = probe aNOTCH2 binding on compound microarray – biochemical, small-molecule microarray, 635/667 nm fluorescence, primary screen (AID 1121); settings: higher = more signal;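 also: score merges feature fluorescence read at 667 nm with its signal to noise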
[4] = biological target: Carbonic anhydrase 2 (Homo sapiens) (UniProt P00918); assay: compounds binding carbonic anhydrase 2 – biochemical, small-molecule microarray, Alexa647-labelled CAII, profiling panel (AID 1122); settings: CAII-A647 binding fluorescence, higher = more signal
[5] = COS7 lysate on small-molecule microarray, probe aHis, 635 nm (AID 1123); settings: COS7 cell lysate, fluorescence, higher = more signal;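 also: z-score combines 667nm fluorescence intensity with signal-to-noise per printed compound spot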
[6] = probe aLAP1 signal on lysate-treated microarray – cell lysate, small-molecule microarray, COS7 lysate, primary screen (AID 1124); settings: probe aLAP1, fluorescence, higher = more signal;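 also: lysate comes from COS7 cells expressing LAP1 and is applied at 0.3 µg/mL; score merges spot fluorescence near 667 nm with signal-to-noise over triplicate slides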
Sam68 (KHDRBS1) = assay: compounds binding KHDRBS1 protein – biochemical, small-molecule microarray, 635 nm fluorescence, primary screen (AID 1125); settings: higher = more signal;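 also: score merges 667 nm channel intensity with signal to noise over triplicate slides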
[7] = system: Chordin-like protein 2 (CHRDL2); assay: compounds binding chordin-like 2 – biochemical, small-molecule microarray, 635 nm fluorescence, primary screen (AID 1126); settings: fluorescence 635 nm, higher = more signal;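 also: printed compound slides probed with Chrdl2 protein at 4 µg/mL for 1 h at 4 C; score merges 667 nm emission intensity with signal to noise over three replicate slides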
[8] = biological target: Concanavalin-A (Canavalia ensiformis) (UniProt P02866); assay: compounds binding concanavalin A lectin – biochemical, small-molecule microarray, Alexa647 label, 635 nm, artefact control for SMM control protein annotation, primary screen (AID 1127); settings: ConA-A647 binding fluorescence, higher = more signal;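 also: z combines 667 nm emission intensity with signal-to-noise across three replicate slides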
[9] = compounds binding Alexa647 anti-His antibody – biochemical, small-molecule microarray, 635 nm fluorescence, artefact control for SMM control protein annotation, primary screen (AID 1128); settings: higher = more signal;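 also: score merges feature fluorescence with signal-to-noise for each printed compound spot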
[10] = system: Human papillomavirus type 1a E7 protein (residues 1-88); assay: HPV1a E7 small-molecule binders, primary screen, biochemical, small-molecule microarray, residues 1-88, 635 nm (AID 1129); settings: small-molecule microarray binding, fluorescence 635 nm; higher = more signal
[11] = biological target: Focal adhesion kinase 1 (Homo sapiens) (UniProt Q05397); assay: PTK2 protein binding on printed compound slides – biochemical, small-molecule microarray, 635/667 nm fluorescence, BSA, DTT, primary screen (AID 1130); settings: 635 nm fluorescence, higher = more signal;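 also: composite of spot emission at 667 nm and signal to noise over triplicate slides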
[12] = system: Fibrinogen (Alexa647-labelled); assay: Alexa647-fibrinogen binding to printed small molecules – biochemical, small-molecule microarray, 635/667 nm fluorescence, artefact control for SMM control-protein annotation, profiling panel (AID 1131); settings: fibrinogen-A647 binding fluorescence, higher = more signal;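 also: z-score merges 667 nm fluorescence with per-spot signal-to-noise over triplicate slides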
[13] = biological target: Follistatin (Homo sapiens) (UniProt P19883); assay: FST protein binding to printed compounds – biochemical, small-molecule microarray, 635/667 nm fluorescence, primary screen (AID 1132); settings: 635 nm fluorescence, higher = more signal
[14] = biological target: Fibroblast growth factor 2 (Homo sapiens) (UniProt P09038); assay: basic fibroblast growth factor binding to printed compounds – biochemical, small-molecule microarray, 635/667 nm fluorescence, primary screen (AID 1133); settings: FGF2, fluorescence 635/667, higher = more signal
[15] = JC-1 mitochondrial potential readout, lung cancer cells – cell-based, A549, JC-1 fluorescence, basal, 24 h, 100 nL, profiling panel (AID 1138); settings: higher = more signal;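 also: A549 lung adenocarcinoma cells under basal conditions with no added stimulus; test concentration not given here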
Lefty1 = Lefty1 protein binding to printed compounds – biochemical, small-molecule microarray, 635/667 nm fluorescence, primary screen (AID 1139); settings: fluorescence 635/667, higher = more signal
[16] = system: wheat germ agglutinin (Triticum aestivum), Alexa647-labelled; assay: Alexa647-WGA lectin binding to printed small molecules – biochemical, small-molecule microarray, 635/667 nm fluorescence, artefact control for SMM control-protein annotation, profiling panel (AID 1140); settings: WGA-A647 binding, 635 nm fluorescence, higher = more signal;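 also: score merges 667 nm feature emission with signal to noise over triplicate slides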
[17] = biological target: Luciferin 4-monooxygenase (Photinus pyralis) (UniProt P08659); assay: inhibition of purified Photinus pyralis luciferase – biochemical, luminescence, purified enzyme, 2006 set, primary screen (AID 1141); settings: purified firefly luciferase, SteadyGlo luminescence, 30 min; higher = more signal, called active from +8 up or from −8 down;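 also: cell-free assay with purified firefly luciferase at 100 ng per well in PBS; test concentration not given here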
Chain of Luciferin 4-monooxygenase (Photinus pyralis) (P08659 whole entry, looked up): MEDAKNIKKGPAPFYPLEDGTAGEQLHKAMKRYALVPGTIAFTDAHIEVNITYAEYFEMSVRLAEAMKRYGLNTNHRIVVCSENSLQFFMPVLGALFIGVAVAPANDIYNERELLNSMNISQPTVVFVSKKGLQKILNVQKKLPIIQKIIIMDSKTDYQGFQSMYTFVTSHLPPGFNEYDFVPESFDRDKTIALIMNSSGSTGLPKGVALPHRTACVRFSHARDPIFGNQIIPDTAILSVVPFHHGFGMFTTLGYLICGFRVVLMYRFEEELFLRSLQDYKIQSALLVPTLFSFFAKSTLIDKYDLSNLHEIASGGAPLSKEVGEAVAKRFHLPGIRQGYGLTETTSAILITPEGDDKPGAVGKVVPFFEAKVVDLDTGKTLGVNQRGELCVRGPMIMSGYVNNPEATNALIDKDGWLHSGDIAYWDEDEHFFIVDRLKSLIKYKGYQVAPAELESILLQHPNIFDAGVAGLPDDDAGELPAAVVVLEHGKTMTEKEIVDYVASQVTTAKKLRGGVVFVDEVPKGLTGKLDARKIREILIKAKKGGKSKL

Chain of Fibroblast growth factor 2 (Homo sapiens) (P09038 whole entry, looked up): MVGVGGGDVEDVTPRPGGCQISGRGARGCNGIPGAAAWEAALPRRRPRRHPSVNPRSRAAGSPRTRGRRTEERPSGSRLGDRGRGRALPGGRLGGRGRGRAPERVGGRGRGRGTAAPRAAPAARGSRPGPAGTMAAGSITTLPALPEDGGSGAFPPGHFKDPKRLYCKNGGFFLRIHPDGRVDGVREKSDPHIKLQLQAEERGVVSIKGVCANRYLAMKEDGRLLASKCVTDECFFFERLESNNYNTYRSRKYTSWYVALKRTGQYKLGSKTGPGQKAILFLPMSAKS
Chain of Focal adhesion kinase 1 (Homo sapiens) (Q05397 whole entry, looked up): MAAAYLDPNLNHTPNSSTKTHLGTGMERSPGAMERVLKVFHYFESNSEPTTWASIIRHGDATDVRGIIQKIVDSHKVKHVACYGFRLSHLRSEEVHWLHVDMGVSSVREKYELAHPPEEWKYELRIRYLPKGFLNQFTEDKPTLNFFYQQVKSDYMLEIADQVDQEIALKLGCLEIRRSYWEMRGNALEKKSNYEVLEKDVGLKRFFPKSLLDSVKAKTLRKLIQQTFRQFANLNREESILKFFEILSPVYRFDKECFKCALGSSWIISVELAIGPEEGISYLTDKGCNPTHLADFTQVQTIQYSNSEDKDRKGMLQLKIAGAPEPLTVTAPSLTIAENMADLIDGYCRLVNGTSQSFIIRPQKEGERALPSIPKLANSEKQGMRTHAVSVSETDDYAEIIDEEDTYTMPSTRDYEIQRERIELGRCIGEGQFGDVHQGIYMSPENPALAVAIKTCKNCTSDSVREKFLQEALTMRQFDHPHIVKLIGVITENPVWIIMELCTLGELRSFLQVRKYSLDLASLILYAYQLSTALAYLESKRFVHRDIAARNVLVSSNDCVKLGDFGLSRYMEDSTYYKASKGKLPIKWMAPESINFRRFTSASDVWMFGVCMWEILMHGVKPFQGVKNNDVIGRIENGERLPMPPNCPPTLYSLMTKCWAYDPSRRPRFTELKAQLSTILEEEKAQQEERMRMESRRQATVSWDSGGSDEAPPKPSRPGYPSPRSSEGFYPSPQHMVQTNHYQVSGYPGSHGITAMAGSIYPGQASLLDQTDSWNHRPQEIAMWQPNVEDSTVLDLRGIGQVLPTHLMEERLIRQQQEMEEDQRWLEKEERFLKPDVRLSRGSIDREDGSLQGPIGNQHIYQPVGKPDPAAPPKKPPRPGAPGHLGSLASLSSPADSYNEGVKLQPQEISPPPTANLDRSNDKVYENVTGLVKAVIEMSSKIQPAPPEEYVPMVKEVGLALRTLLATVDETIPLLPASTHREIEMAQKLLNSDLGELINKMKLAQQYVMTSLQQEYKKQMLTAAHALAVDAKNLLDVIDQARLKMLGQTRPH
Chain of Concanavalin-A (Canavalia ensiformis) (P02866 whole entry, looked up): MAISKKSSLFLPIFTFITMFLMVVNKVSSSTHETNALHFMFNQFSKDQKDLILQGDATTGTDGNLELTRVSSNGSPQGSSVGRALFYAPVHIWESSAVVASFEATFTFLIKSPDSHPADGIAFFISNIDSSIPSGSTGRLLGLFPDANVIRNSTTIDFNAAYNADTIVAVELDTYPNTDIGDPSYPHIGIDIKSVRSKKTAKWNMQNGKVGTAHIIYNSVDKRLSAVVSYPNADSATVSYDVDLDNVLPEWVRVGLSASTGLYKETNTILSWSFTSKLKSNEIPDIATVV
Chain of Albumin (Bos taurus) (P02769 whole entry, looked up): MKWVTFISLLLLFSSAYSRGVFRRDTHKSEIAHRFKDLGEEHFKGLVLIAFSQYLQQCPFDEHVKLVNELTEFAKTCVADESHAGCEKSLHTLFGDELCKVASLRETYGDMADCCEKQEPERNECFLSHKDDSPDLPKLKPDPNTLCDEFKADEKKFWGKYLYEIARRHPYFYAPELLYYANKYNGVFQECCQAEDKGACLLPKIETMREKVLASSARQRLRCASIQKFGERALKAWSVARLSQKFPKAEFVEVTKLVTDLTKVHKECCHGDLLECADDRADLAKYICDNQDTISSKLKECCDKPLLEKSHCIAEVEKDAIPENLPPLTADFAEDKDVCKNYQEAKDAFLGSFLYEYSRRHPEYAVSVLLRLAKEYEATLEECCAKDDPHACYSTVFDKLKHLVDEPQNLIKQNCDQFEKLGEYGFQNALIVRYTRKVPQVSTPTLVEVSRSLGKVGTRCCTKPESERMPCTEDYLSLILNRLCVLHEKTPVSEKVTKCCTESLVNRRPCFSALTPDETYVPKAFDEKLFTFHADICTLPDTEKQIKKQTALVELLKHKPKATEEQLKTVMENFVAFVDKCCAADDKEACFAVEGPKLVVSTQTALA
Chain of Follistatin (Homo sapiens) (P19883 whole entry, looked up): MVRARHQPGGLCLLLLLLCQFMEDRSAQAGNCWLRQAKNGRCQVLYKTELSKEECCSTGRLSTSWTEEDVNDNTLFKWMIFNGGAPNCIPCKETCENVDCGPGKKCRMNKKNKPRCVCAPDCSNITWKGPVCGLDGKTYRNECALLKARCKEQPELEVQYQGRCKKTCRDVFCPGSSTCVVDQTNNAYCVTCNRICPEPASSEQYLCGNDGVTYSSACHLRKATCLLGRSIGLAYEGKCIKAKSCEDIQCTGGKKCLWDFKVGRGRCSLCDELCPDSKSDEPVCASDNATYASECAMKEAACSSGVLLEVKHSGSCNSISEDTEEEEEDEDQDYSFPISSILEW

Compound | composite z-score (Albumin (Bos taurus)) | composite Z-score [1] | composite z-score [2] | composite z-score [3] | composite z-score [4] | composite z-score [5] | composite z-score [6] | composite z-score (Sam68 (KHDRBS1)) | composite z-score [7] | composite z-score [8] | composite z-score [9] | composite z-score [10] | composite z-score [11] | composite z-score [12] | composite z-score [13] | composite z-score [14] | z-score [15] | composite z-score (Lefty1) | composite z-score [16] | z-score [17]
COc1ccc(-c2cnnc(CCCn3ccnc3-c3ccccc3)n2)cc1 | 0.223 | 0.391 (inactive) | 0.291 | -0.126 | 0.536 | 0.0412 | 1.08 | 0.943 | 0.919 | 0.418 | 1.39 | 0.538 | 0.107 | 0.747 | 0.836 | 0.475 | 0.787 | 0.592 | 0.138 | 0.313 (inactive)
O=C1CCCC=C1C(O)C1CCCCC1 (stereo not given) | -0.0548 | -0.0549 (inactive) | -0.0325 | -0.0818 | -0.102 | 0.181 | -0.607 | -0.429 | 0.214 | -0.275 | -0.481 | -0.568 | -0.365 | -0.206 | 0.316 | -0.297 | 0.168 | 0.562 | -0.0135 | -0.376 (inactive)
COc1cccc([C@H]2Oc3ccc(OC)cc3C(=NOCC[C@@H]3C=C[C@H](OC(C)=O)[C@@H](COC(C)=O)O3)[C@@H]2O)c1 | 0.869 | 0.551 (inactive) | 0.0293 | -0.213 | 0.36 | 0.788 | 0.687 | 0.785 | 0.503 | 0.794 | -0.972 | 0.562 | 0.292 | 0.967 | 0.37 | 0.462 | -0.806 | 0.329 | 0.274 | 1.14 (inactive)
CSCC[C@@H]1NC(=O)CC=C[C@@H](C)COC(=O)[C@H](C)COC1=O | -0.891 | 3.62 (inactive) | -0.172 | 0.059 | -0.682 | -0.808 | -0.848 | 1.02 | 1.64 | -2.98 | -1.14 | -1.34 | -0.697 | -3.03 | 1.45 | 1.95 | 1.64 | 1.85 | -0.663 | -1.95 (inactive)
